Source: PubChem BioAssay AID602346 (Broad Institute, 2012)
Screen size: about 340,000 compounds; about 1,200 (0.35%) were called active. What follows is part of a selection rich in actives, with near analogues and random picks from the rest. Unmarked numbers belong to inactive results. Cut-off read from the data, not from the text of the source: active = inhibition above about 50% (passing the limit was not always enough); inconclusive = no clear call, values can overlap the other calls; inactive = below about 31%.

Test: blockers of Vif multimerization in cells – imaging, HEK293T, single point, primary screen (AID 602346)
Conditions: Vif self-association by quenched fluorescence, 24 h, at 7.49 µM, hits give high values

Structure (SMILES) | inhibition
COc1ccc(CN2CCN(Cc3ccc(OC)c(OC)c3OC)CC2)cc1 | -0.337%
COc1ccc(-c2ccc(CN3C(CC(C)C)C(=O)N(Cc4cn(CC5CCCCC5)nn4)CCS3(=O)=O)cc2)cn1 (stereo not given) | -4.05%
Cc1ccc(C(NC(=O)C2CCN(CCOc3ccc(Cl)cc3Cl)CC2)c2ccccn2)cc1 (stereo not given) | 4.63%
CN(c1ccccc1)S(=O)(=O)c1cc(C(=O)Nc2nc3ccccc3[nH]2)ccc1Cl | -13.9%
COc1ccccc1C1C2=C(COC2=O)Nc2cc3c(cc21)OCO3 (stereo not given) | 89.1% (active)
Cc1ccc(CCC(=O)Nc2ncc(Cc3cc(Cl)ccc3Cl)s2)o1 | 144% (active)
COC(=O)Nc1nc2ccc(Sc3ccccc3)cc2[nH]1 | 57% (active)
CC(OC(=O)c1ccc(Cl)cc1O)C(=O)NCCC1=CCCCC1 (stereo not given) | 11.7%
CC(C)(C)NC(=O)COC(=O)c1cc(Br)ccc1Cl | -3.23%
CN(C)C(=O)CCc1ccc2c3c([nH]c2c1)[C@]1(C)[C@@H](C(=O)N2CCCCC2)C[C@H](CC(=O)NCCC2=CCCCC2)C(=O)N1CC3 | 71.8% (active)
CN(C(=O)CN1CCN(c2cc(-c3ccc(OCc4ccccc4)cc3)ncn2)CC1)c1ccccc1 | -17.3%
NC(Cc1ccc(F)cc1)c1csc(Nc2nncc3ccccc23)n1 (stereo not given) | -17.9%
CC(=O)Nc1cc(-c2ccc(N3CCN(C)CC3)cc2)cn2c(-c3ccc(F)cc3)cnc12 | -22.4%
COc1ccc(NC(=O)C2=C(C)NC(=O)NC2c2ccccc2[N+](=O)[O-])cc1 (stereo not given) | -2.26%
COc1ccc(CN(C)C(=O)Cc2ccsc2)c(OC)c1OC | -9.61%
Cc1cc(Cl)ccc1-c1nc(NCCN(C)C)nc2ccsc12 | -1.21%
CCCNC(=O)C1(C)CCN(Cc2ccc(Cl)c(Cl)c2)C1 (stereo not given) | 3.78%
Cc1ccc(Cc2cnc(N)s2)o1 | -1.08%
COc1ccccc1N1CCN(Cc2ccc(OC)c3ccccc23)CC1 | 112% (active)
CC1(C)CC(=O)C=C(NCCCNC2CCCCC2)C1 | -5.64%
COc1ccc(N/C=C(\C2OC(=O)c3ccccc32)[N+](=O)[O-])cc1 (stereo not given) | 50.1% (active)
CC1(Cc2cccc(C#N)c2)C(=O)Nc2ccc(-c3cccc(C(F)(F)F)c3)cc21 (stereo not given) | -26.8%

Structure (SMILES) | inhibition
CC1CCN(CC(=O)Nc2nccs2)CC1 | 50.9% (active)
CCOC(=O)c1ccc(Nc2cc3ccccc3c(=O)[nH]2)cc1 | 9.05%
Cc1ccc(C(=O)Nc2nc3ccc(Cl)cc3s2)o1 | -31.1%
Cc1ccc(NC(=O)Cn2sc3ccccc3c2=O)cc1 | 4.93%
CCc1nc2ccc(C(=O)NCc3ccc(OC)cc3)cn2c1N(CC)Cc1cccc(Br)c1 | 4.42%
COc1cc(NC(=O)c2ccccc2)c(OC)cc1NC(=O)Cc1ccccc1 | -4.83%
CCOc1ccc(CCN2C(=S)N([C@@H](CC(C)C)CN3CCC[C@@H]3CN3C(=S)NC[C@@H]3Cc3ccc(O)cc3)C[C@@H]2Cc2ccc(O)cc2)cc1 | 1.22%
CCN1C(=O)c2cccc3c(S(=O)(=O)Nc4ccccc4O)ccc1c23 | 112% (active)
O=C(NCCN1CCOCC1)c1ccccc1N1C(=O)[C@@H]2Cc3c([nH]c4ccccc34)C(c3cccc(Cl)c3)N2C1=O (stereo not given in full) | 2.4%
CC(C)Nc1nc(NCCOc2ccccc2Cl)c2sccc2n1 | -13.3%
O=C(NCCOc1ccccc1)N1[C@H]2CC[C@@H]1C=C(c1ccc(F)cc1OCc1ccccc1)C2 | -2.23%
Cc1cc(=O)[nH]c(SCC(=O)Nc2ccc(Br)cc2)n1 | -3.77%
COc1ccc(CC(N)c2csc(NC(=O)NC(c3ccccc3)c3ccccc3)n2)cc1 (stereo not given) | 2.09%
CCOc1ccc(CCN2C(=S)N([C@@H](CC(C)C)CN3CCC[C@@H]3CN3C(=S)NC[C@@H]3Cc3ccc(O)cc3)C[C@@H]2CC(C)C)cc1 | 12.9%
NS(=O)(=O)c1ccc(-c2ccc(/C=C3\SC(=O)NC3=O)o2)cc1 | 55.8% (active)
CN(C)CCNC(=O)c1ccc(-c2cn3c(-c4ccc(Oc5ccccc5)cc4)cnc3cn2)cc1 | 1.97%
COc1ccc(-c2ccc(C(=O)NC(C)C)c3occc23)c(C)c1 | -26.1%
O=C(OC12CC3CC(CC(C3)C1)C2)c1ccc(NCc2cc(O)ccc2O)cc1 | 8.83%
CCOC(=O)C1CCCN(C(=O)c2cc(-c3cccs3)oc2C)CC1 (stereo not given) | -8.46%
CC(Oc1cccc(NC(=O)c2cccs2)c1)C(=O)c1ccccc1 (stereo not given) | 12.5%
COc1ccc(C2C(C(C)=O)=C(O)C(=O)N2CCc2c[nH]c3ccccc23)cc1 (stereo not given) | -11.5%
CC(C)(C)CC(=O)Nc1nc(C(N)Cc2ccc(C(F)(F)F)cc2)cs1 (stereo not given) | -2.15%

Structure (SMILES) | inhibition
CCOC(=O)c1cc(-c2sc(NC(=O)c3ccccc3)nc2C)n(Cc2ccccc2)n1 | -2.32%
O=C(NCc1cccc(Cl)c1)C1CCC(=O)N(C2CC2)C1 (stereo not given) | -0.951%
COc1ccc(C2=NN(C(=O)c3cccnc3)C(c3ccccc3)C2)cc1 (stereo not given) | -3.05%
C[C@@H]1CN([C@H](C)CO)S(=O)(=O)c2ccc(C#C[C@@H](C)O)cc2O[C@@H]1CN(C)Cc1ccc(-c2ccccc2)cc1 | -0.002%
COc1ccc(CC(NC(C)=O)C(=O)N2CCN(C(=O)Nc3cccc(Cl)c3)CC2)cc1OC (stereo not given) | 50.1% (active)
CCC(=O)Nc1ccc(S(=O)(=O)Nc2c(NC)c3ccccc3oc2=O)cc1 | -6.99%
NC1=CC(=O)C(=O)c2cccnc21 | -1.29%
CC(=NNC(=O)c1ccc2nc[nH]c2c1)c1ccc(Br)cc1 | 63.5% (active)
COc1ccc(NC(=O)ON=C2c3ccccc3-c3ccccc32)cc1 | -9.14%
COc1cccc(OCCOc2cccc(/C=N/n3cnnc3)c2)c1 | 11.7%
COc1ccc(C(C)(O)c2nc(-c3cc(F)cc(F)c3)cs2)cc1 (stereo not given) | -4.33%
Cc1nc2c(OCc3ccc(Cl)cc3)cccn2c1N(C)Cc1cccs1 | -12.4%
O=C(NCc1cccc(Cl)c1)C1CCN(c2nnc(N3CCCC3=O)s2)CC1 | 3.92%
NCCCNC(=S)NCCCN(Cc1ccc(Cl)cc1)c1ccc(Br)cn1 | -10.7%
CC[C@]1(O)C[C@@H]2CN(CCc3c([nH]c4ccccc34)[C@@](C(=O)OC)(c3cc4c(cc3OC)N(C)[C@H]3[C@@](O)(C(=O)OC)[C@H](OC(C)=O)[C@]5(CC)C=CCN6CC[C@]43[C@@H]65)C2)C1 | 79.8% (active)
CCc1nn(-c2cc(Oc3cccc4ccccc34)nc(-c3ccccc3)n2)c(N)c1C#N | 53.3% (active)
O=C(NC(c1ccc(-c2ccccc2)cc1)c1cnccn1)C1CCN(CCOc2ccc(Cl)cc2Cl)CC1 (stereo not given) | 4.85%
Cc1cccc(CNC(=O)c2sc(=O)n(Cc3ccccc3C)c2C)c1 | -3.32%
CC(C)OC(=O)c1ccc(NCc2cc(O)ccc2O)cc1Cl | 55.2% (active)
CC(C)CC1C(=O)N(Cc2cn(Cc3ccco3)nn2)CCS(=O)(=O)N1Cc1ccc(-c2ccc(Cl)c(Cl)c2)cc1 (stereo not given) | 0.356%
O=C(COc1ccccc1Cl)Nc1ccccc1C(=O)NC1CC1 | -13.2%
COc1ccc(-c2cc(NC(C)=O)c3ncc(-c4cc(OC)c(OC)c(OC)c4)n3c2)cn1 | -2.19%

Structure (SMILES) | inhibition
COc1ccc(C(=O)NCc2nnc(SCC(=O)Nc3cccc(OC)c3)o2)cc1 | 19%
COC(=O)c1ccc(COc2ccc(/C=N/NC(=O)C(=O)Nc3ccc(OC)cc3)cc2OC)o1 | 4.89%
O=C(c1ccco1)N1CCN(CCOc2ccccc2)CC1 | 3.05%
CCN(CC)CCn1c2ccc(Cl)cc2c2nc(C)sc21 | 16.1%
CN1CCN(/N=C/c2ccc(-c3ccc([N+](=O)[O-])cc3)o2)CC1 | -7.47%
COc1ccc(C(c2nnnn2C2CCCC2)N2CCN(C/C=C/c3ccccc3)CC2)cc1 (stereo not given) | 16.8%
CN(Cc1ccc(C(F)(F)F)cc1)C(=O)[C@H]1O[C@@H](n2cnc3c(N)ncnc32)[C@H](O)[C@@H]1O | -5.61%
CC(=O)N(CC(O)CO)c1c(I)c(C(=O)NCC(O)CO)c(I)c(C(=O)NCC(O)CO)c1I (stereo not given) | 62% (active)
O=C(Nc1ccc2oc(-c3ccccc3F)nc2c1)c1ccco1 | 4.71%
CC(=O)c1ccc(Nc2nc(C(N)c3ccccc3)cs2)cc1 (stereo not given) | -5.96%
CC(C)(C)Oc1ncc(Br)c(OC(C)(C)C)n1 | 61.1% (active)
O=C(c1ccc(CS(=O)Cc2ccccc2Cl)o1)N1CCN(c2ccccc2)CC1 (stereo not given) | 2.07%
COc1ccc(-c2nc3cc(C)ccn3c2NC2CCCCC2)cc1SC1CCCCC1 | -0.392%
COc1cc(NC(=O)c2ccc(-c3csc(C)n3)cc2)c(OC)cc1Cl | 64% (active)
OC(c1cc(Cl)cc(Cl)c1)c1ncc(-c2ccccc2C(F)(F)F)[nH]1 (stereo not given) | 7.62%
CCOCC(=O)Nc1cc(OC)c(Cl)cc1OC | -3.02%
C#Cc1ccc(NC(=O)C2(C)CCN2C(=O)Cc2ccc(-c3ccccc3)cc2)cc1 (stereo not given) | -14.6%
CC(C)=CCc1c(O)c(CC=C(C)C)c2occ(-c3ccc(O)cc3)c(=O)c2c1O | 6.99%
CCN(CC)CCCC(C)n1c2nc(=O)[nH]c(=O)c-2nc2cc(Cl)ccc21 (stereo not given) | 128% (active)
